Experimental data from PubChem BioAssay (NCI).
The panel holds about 83,000 compounds, 20% with a hit somewhere; the sample as a whole holds those more often.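 A percent growth of 40 corresponds to 60% growth inhibition; 0 means no net growth; -100 means all cells died. Active threshold: below 10.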 Unmarked numbers belong to inactive results. Calls of active or inactive are those of the source.

Experiments:
Experiment in all cases: NCI-60 one-dose screen, 48 h (100 = growth as untreated, 0 = no growth, -100 = all killed)
Conditions in all cases: 10 µM unless noted
T-47D breast = tested on: T-47D breast
BT-549 breast = tested on: BT-549 breast
MDA-MB-435 melanoma = tested on: MDA-MB-435 melanoma
SW-620 colon = tested on: SW-620 colon
MCF7 breast = tested on: MCF7 breast
HCT-116 colon = tested on: HCT-116 colon
HCC-2998 colon = tested on: HCC-2998 colon
KM12 colon = tested on: KM12 colon

Compound	growth (T-47D breast)	growth (BT-549 breast)	growth (MDA-MB-435 melanoma)	growth (SW-620 colon)	growth (MCF7 breast)	growth (HCT-116 colon)	growth (HCC-2998 colon)	growth (KM12 colon)
O=C(NCCNc1nccc(-c2c(-c3cccc(O)c3)nc3sccn23)n1)c1ccc(N2CCOCC2)c(C(F)(F)F)c1	60.1%	53.8%	20.9%	111%	58.7%	60.2%	106%	77.5%
CC(C(C(=O)N1CCCCC1)N1CCCCC1)N1CCCCC1 (configuration not stated)	107%	111%	109%	108%	104%	97%	107%	113%
Nc1nc(-c2cc3c(cc2Cl)NC(=O)/C3=C/c2ccc(Cl)cc2)cs1	18.1%	26.3%	1.64% (active)	30%	16.8%	24.2%	73.3%	36%
O=C(O)c1ccc(-n2cc(/C=N/Nc3ccc(F)cc3)c(-c3cccc(C(F)(F)F)c3)n2)cc1	73.2%	95.4%	57.8%	63.3%	46.4%	66.3%	55.2%	52.8%
COc1ccc(-c2ccc(NC(=O)Nc3cccc(C(F)(F)F)c3)c(C)n2)cc1	26.5%	66.4%	69.6%	81%	41.5%	26.9%	81.1%	45.6%
COc1ccc(-c2nnc(SCC(=O)Nc3ccc(C(=O)/C=C/c4ccc(OC)c(OC)c4)cc3)o2)cc1	75%	113%	94.2%	92.7%	51.6%	77.8%	102%	84.5%
Nc1nc(Cl)cc(NCCCCNc2cc(Cl)nc(N)n2)n1	108%	99.9%	124%	112%	109%	102%	103%	113%
Nc1c(C(=O)O)[nH]c(=O)[nH]c1=O	104%	107%	108%	108%	95.6%	96.8%	105%	106%
O=C1c2ccccc2OC=C(c2ccccc2)N1CCCCN1CCCCC1	0.353% (active)	32.5%	67.4%	71.5%	38.6%	27.2%	69.1%	49.2%
COc1cccc(-c2nc3sccn3c2-c2ccnc(NCCNC(=O)c3ccccc3)n2)c1	61.9%	85.1%	55.2%	114%	81.7%	81.8%	114%	87.8%
Nc1nc(Nc2ccc(OCc3cccc(F)c3)cc2)c2c(n1)[nH]c1ccc(O)cc12	-59.8% (active)	-84.9% (active)	-41% (active)	-49.5% (active)	-82.7% (active)	-97.1% (active)	-17.6% (active)	-48% (active)
CNCCCOc1c(Br)cc(CCNC(=O)/C(Cc2ccc(OC)c(Br)c2)=N/O)cc1Br	54.7%	56.8%	41%	41%	19%	19.8%	46%	42.1%
COc1ccc(-c2cnc(-c3ccc(F)cc3)[nH]2)cc1	86.9%	314%	-6.97% (active)	18.6%	26.3%	-68.8% (active)	-10% (active)	30.6%
CCCCn1c(-c2cccc(OC)c2)nc2cc(OC)c(OC)cc2c1=O	91.6%	283%	115%	102%	97.9%	89.3%	103%	108%
Cc1nc(-c2ccc(Cl)cc2)ccc1NC(=O)Nc1cccc(C(F)(F)F)c1	87.5%	98.6%	103%	89.6%	81%	74.5%	107%	101%
CC1=C2C(=C[C@@](C)(CO)[C@@H]2OC(=O)N(C)CCN(C)C(=O)OC(C)(C)C)C(=O)[C@](C)(O)C12CC2	45.2%	56.8%	72.6%	71.3%	34.8%	15.9%	75.8%	74%
CSc1ccc(C(=O)C[n+]2cccc(C)c2)cc1	90.6%	104%	104%	102%	97.2%	101%	115%	100%
O=C(Nc1cccc(-n2ccc3c(NC(=O)c4ccccc4)nccc32)c1)c1cccc(C(F)(F)F)c1	55.8%	-6.35% (active)	1.38% (active)	20.2%	19%	1.3% (active)	31.8%	-3.3% (active)
Nc1nc(Cl)c2c(C(F)(F)F)cn(CC3CCNCC3)c2n1	104%	103%	76.5%	22.4%	103%	48.3%	78.9%	101%
O=C(Nc1ccc(-n2ccc3c(NC(=O)c4ccccc4)nccc32)cc1)c1cccc(C(F)(F)F)c1	58.3%	29%	11%	19.2%	24.3%	12.8%	44.2%	20.4%
CS(=O)(=O)OCC(COS(C)(=O)=O)C(c1ccccc1)c1ccccc1	100%	97.3%	105%	99.3%	101%	95.9%	109%	104%
CC1(C)CC(=O)C2=C(C1)OC1=C(C(=O)CC(C)(C)C1)C2c1ccc(OCc2cn(-c3ccc(F)cc3F)nn2)cc1	98.5%	110%	92.4%	118%	87.2%	91.9%	122%	90.2%
COc1cc(-c2nc(SCC(=O)Nc3ccc(C(C)=O)cc3)[nH]c(=O)c2C#N)cc(OC)c1OC	35.9%	36.8%	-46.1% (active)	25.8%	18.2%	3.92% (active)	21%	16.8%
Cc1[nH]n(C(=O)c2ccncc2)c(=O)c1N=Nc1ccc(S(=O)(=O)Nc2ccncn2)cc1	113%	127%	117%	108%	102%	92.6%	113%	109%
Cc1ccc(Cn2cc(COc3ccc4c5ccnc(C)c5n(CCCc5ccccc5)c4c3)nn2)cc1	89.9%	90.1%	106%	89.5%	86.2%	60%	102%	97.9%
C=C1C(=O)O[C@H]2[C@H]1CC/C(COC(=O)c1ccc(Cl)nc1)=C\CC[C@@]1(C)O[C@@H]21	-31.1% (active)	10.3%	14.6%	-45.2% (active)	7.96% (active)	-80.6% (active)	95.5%	82.8%
COc1ccc(-c2c(NC(=O)Nc3ccc(Cl)c(C(F)(F)F)c3)cnn2-c2ccc(S(N)(=O)=O)cc2)cc1	16.9%	39.3%	24.3%	38.2%	11.5%	14.5%	28.5%	29.6%
[2H]c1nc(Nc2ncc(F)c(-c3cc(F)c4nc(C)n(C(C)C)c4c3)n2)c([2H])c([2H])c1CN1CCN(CC)CC1	71.8%	55.4%	51.9%	33.8%	25.9%	20.6%	64.1%	31.9%
CC(C)(C)OC(=O)NCc1cccc(N=C=S)c1	11.2%	10.3%	51%	60.2%	29.5%	56.2%	57%	51.6%
